Only some compounds are listed: those with a hit (about 3.4% of all), similar ones and a draw of the others.
GPR151 ag = activators of human GPR151, primary screen, cell-based, PathHunter beta-arrestin, luminescence; activation, % at 11.2 µM; PathHunter beta-arrestin GPR151 cells; G-protein coupled receptor 151 (Homo sapiens), Q8TDV0; 1% of 650,000 active; in the data active = activation above about 4.9%
MITF primary = MITF inhibitors, primary screen, biochemical, AlphaScreen, human; AID 1259374, 2018; Microphthalmia-associated transcription factor (Homo sapiens), O75030; AlphaScreen MITF homodimerization, bead proximity signal; 0.91% of 650,000 active; inhibition, % at 2.6 µM; in the data active = inhibition above about 50%
TEAD-YAP inh = TEAD-YAP interaction inhibition, primary screen, TEAD-YAP interaction inhibitor project, luminescence, HEK-TIYL cells | inhibition, % at 9.12 µM | TEAD-Gal4/YAP UAS-luciferase luminescence | 1.4% of 640,000 active; in the data active = inhibition above about 32%
FBW7 act = FBW7 E3 ligase activators, primary screen, biochemical, AlphaScreen, human; normalized activity (activation), % at 26.1 µM; 0.13% of 650,000 active; AlphaScreen FBW7–phospho-cyclin E peptide binding, activator screen; AID 1259310, 2017; F-box/WD repeat-containing protein 7 (Homo sapiens), Q969H0; in the data active = normalized activity above about 1.9%;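 note: purified mutant Fbw7 with reduced substrate affinity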
Target sequence (Q969H0 whole entry, looked up): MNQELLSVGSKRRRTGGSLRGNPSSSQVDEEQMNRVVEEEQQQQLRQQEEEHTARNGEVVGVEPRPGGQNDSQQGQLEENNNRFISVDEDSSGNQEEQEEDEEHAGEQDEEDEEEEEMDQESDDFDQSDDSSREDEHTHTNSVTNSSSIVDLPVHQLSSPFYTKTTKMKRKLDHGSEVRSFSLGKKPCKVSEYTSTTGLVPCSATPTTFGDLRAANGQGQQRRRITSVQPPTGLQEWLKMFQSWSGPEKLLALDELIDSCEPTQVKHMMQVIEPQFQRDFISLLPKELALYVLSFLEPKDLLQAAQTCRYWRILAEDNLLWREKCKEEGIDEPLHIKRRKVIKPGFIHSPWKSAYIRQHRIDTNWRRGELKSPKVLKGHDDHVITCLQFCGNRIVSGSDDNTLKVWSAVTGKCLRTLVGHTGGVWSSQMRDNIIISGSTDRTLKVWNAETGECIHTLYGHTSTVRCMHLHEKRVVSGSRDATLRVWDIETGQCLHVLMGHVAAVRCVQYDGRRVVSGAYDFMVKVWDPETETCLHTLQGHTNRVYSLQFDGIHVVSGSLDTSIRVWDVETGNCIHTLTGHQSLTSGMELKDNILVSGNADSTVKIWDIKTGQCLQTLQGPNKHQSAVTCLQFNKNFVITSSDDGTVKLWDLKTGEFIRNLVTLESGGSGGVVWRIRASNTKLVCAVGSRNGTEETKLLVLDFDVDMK
Each line names hits and unclear results; the compound was inactive in the other large screens.

O=c1c2ccccc2cnn1-c1nc2ccccc2s1	TEAD-YAP inh 90
COc1ccc(-n2c(SCC(=O)Nc3ccccc3OC)nc3ccsc3c2=O)cc1	none
CCN1CCN(Cc2ccc(NC(=O)Nc3cc(F)ccc3F)cc2)CC1	TEAD-YAP inh 40
Fc1ccccc1CN1CCN(c2ccccn2)CC1	none
CCNc1nc(C#N)nc(N2CCCCC2)n1	TEAD-YAP inh 41
CC(=O)N(C)c1ccc(NC(=O)c2cc([N+](=O)[O-])cc([N+](=O)[O-])c2)cc1	none
COc1ccc(/C=N/NC(=O)c2cc(O)c(O)c(O)c2)cc1Cn1cnc([N+](=O)[O-])n1	MITF primary 97
CC(=O)Nc1ccc(Nc2nc(NC3CCC(O)CC3)nc3c2ncn3C(C)C)cc1 (stereo not given)	none
O=C(C1=C(O)C(=O)N(c2ccccc2)C1c1cccc([N+](=O)[O-])c1)c1ccco1 (stereo not given)	none
CC(C)CNc1nccn2c(-c3cccc(C(=O)NCCN(C)C)c3)cnc12	none
COc1ccc(N2C(=O)CC(SCCN)C2=O)cc1 (stereo not given)	FBW7 act 2.5
O=[N+]([O-])c1ccc(S(=O)(=O)NCCc2cn3ccsc3n2)cc1	none
CC[C@]1(O)C[C@H]2CN(CCc3c([nH]c4ccccc34)[C@H](C)[C@H]2c2cc3c(cc2OC)N(C=O)[C@H]2[C@@](O)(C(=O)OC)[C@H](C)[C@]4(CC)C=CCN5CC[C@]32[C@@H]54)C1	TEAD-YAP inh 56
CN1CCN(c2cc(-c3ccncc3)nc(-c3ccncc3)n2)CC1	TEAD-YAP inh 38
O=C(c1ccccc1)c1ccccc1-n1cccc1	none
Fc1ccccc1Nc1nc(N2CCOCC2)c2ccccc2n1	none
O=C(O)c1ccc2c(c1)[C@@H]1C=CC[C@@H]1[C@H](c1c(F)cccc1Cl)N2	TEAD-YAP inh 40
CCc1c(C)sc(NC(=S)NN2CCN(C)CC2)c1C(=O)OC	none
COc1ccccc1C(=O)Oc1ccc(C)cc1-n1nc2ccccc2n1	none
Cc1ccc(-n2ncc3c(NC4CCCC4)ncnc32)cc1	TEAD-YAP inh 37
CN(Cc1ccc(-n2cccn2)cc1)C(=O)c1cc(Cc2ccc(F)cc2)no1	none
CCCCCNC(CC(=O)Nc1cc(C)ccc1C)C(=O)O (stereo not given)	none
COc1ccc(C2=NN(C(=O)CSc3nnc(CNC(=O)c4ccco4)n3-c3cc(C)ccc3C)C(c3ccc(OC)cc3)C2)cc1 (stereo not given)	FBW7 act 3.6
CC(C)Cn1c(=O)c2sccc2n2c(CCCC(=O)Nc3ccccc3)nnc12	none
CC(C)(C)c1ccc(-c2csc(NC(=O)c3cc([N+](=O)[O-])ccc3Cl)n2)cc1	TEAD-YAP inh 43
COc1ccc(NC(=S)N2CCN(Cc3ccc4c(c3)OCO4)CC2)cc1	none
O=C(O)CN1C2=C(C(=O)CCC2)C(c2ccccc2OCc2ccc(Cl)cc2)C2=C1CCCC2=O	none
CN1CCN(c2ncn(-c3ccc(Nc4ncc(F)c(-c5cc(F)cc(N6CCOCC6)c5)n4)cc3)n2)CC1	TEAD-YAP inh 77
O=C(Nc1cccc(O)c1)c1ccc(Br)cc1	TEAD-YAP inh 36
CCOc1ccc(-c2c[n+]3c(n2Cc2ccccc2)SCCC3)cc1	TEAD-YAP inh 67
O=C(OCc1cc([N+](=O)[O-])cc2c1OCOC2)c1ccc(N2CCCCC2)c([N+](=O)[O-])c1	none
CCCCN(CC)CCNC(=O)CCS(=O)(=O)c1cccc2nonc12	none
Cc1[nH]n(-c2ccccc2)c(=O)c1C(=O)c1ccc(Cl)cc1	TEAD-YAP inh 61
COc1c(NC(C)=O)oc2ccccc12	none
FC(F)(F)c1cc(-c2ccncc2)cc2[nH]c(C3COc4ccccc4O3)nc12 (stereo not given)	none
CCCOc1ccc(C2=[N+]([O-])C3(CCCCC3=O)N(O)C2(C)C)cc1 (stereo not given)	TEAD-YAP inh 55
COc1cccc2c1OC1(CCN(C(=O)Cc3ccc(F)cc3)CC1)OC2	none
Oc1ccc(CCNc2nc(Nc3ccccn3)nc3c2ncn3-c2ccccc2)cc1	TEAD-YAP inh 34
O=C(O)c1ccc(S(=O)(=O)N2CCC(C(C(=O)O)c3ccccc3)CC2)cc1 (stereo not given)	none
O=C1CCCN1CCCNc1nc(Nc2ccccc2)c2ncn(C3CCCCC3)c2n1	TEAD-YAP inh 64.3
Cc1ccc(C2CC(c3cccs3)=NN2C(=O)CSc2nnc(CNC(=O)c3ccccc3)n2CCc2ccccc2)cc1 (stereo not given)	none
Clc1nc(NC2CCCC2)c2ccccc2n1	TEAD-YAP inh 60.0
N#Cc1cccc(S(=O)(=O)NCCN2CCOCC2)c1	none
O=S(=O)(NCc1ccncc1)c1cccc(Cl)c1Cl	TEAD-YAP inh 35
Oc1ccccc1/C=N/Nc1ccc(Cl)nn1	MITF primary 51, TEAD-YAP inh 72
[O-][n+]1onc2cc(Cl)c(Cl)cc21	none
CCC(Sc1nc2n[nH]c(C)c2c(=N)n1-c1cccc(Cl)c1)C(=O)N1CCCC1 (stereo not given)	TEAD-YAP inh 49
O=c1c2cc(O)c(O)cc2oc2cc(O)c(C3OC(CO)C(O)C(O)C3O)c(O)c12 (stereo not given)	MITF primary 59
O=C(COC(=O)c1ccc(Oc2c(Cl)cccc2[N+](=O)[O-])cc1)c1ccc(Cl)cc1	none
CC(=O)Nc1nnc(SCc2cc(=O)c(OC(=O)c3cccc([N+](=O)[O-])c3)co2)s1	none
Cn1c(C2COc3ccccc3O2)nc2ccc(-c3ncnc4[nH]ccc34)cc21 (stereo not given)	FBW7 act 2.8
Cn1nc(CC(=O)Nc2cccc(F)c2)c2ccccc2c1=O	TEAD-YAP inh 34
O=[N+]([O-])c1cccc(S(=O)(=O)NCCc2cn3ccsc3n2)c1	FBW7 act 6.2
CC1CCCC(N2CCN(C3CCN(Cc4ccccc4)CC3)CC2)C1 (stereo not given)	none
O=C1c2ccccc2C(=O)N1CCCCBr	none
Oc1ccccc1/C=N\Nc1ccccn1	MITF primary 82
O=c1cnnc(N/N=C/c2c(O)ccc3ccccc23)[nH]1	MITF primary 117, TEAD-YAP inh 88
CCCc1cc(=O)[nH]c(-n2nc(C)cc2NC(=O)c2cccc(Cl)c2)n1	FBW7 act 2.4
CCc1ccc(-c2cn3ccc(C)cc3n2)cc1	TEAD-YAP inh 96.4
Cc1ccccc1CSc1ncccc1C(=O)N1CCN(c2cccc(Cl)c2)CC1	none
CCOC(=O)c1c(Cl)nc(Cl)c(Cl)c1Nc1cccc(F)c1	TEAD-YAP inh 44
O=C(Nc1ccc2oc(-c3cccc(Cl)c3Cl)nc2c1)c1cc([N+](=O)[O-])ccc1Cl	none
CCN(c1ccccc1)S(=O)(=O)c1cc(C(=O)Nc2ccc(Oc3ccccc3)cc2)ccc1F	TEAD-YAP inh 49
CCCNC(=O)C(=O)c1c[nH]c2ccccc12	none
COc1ccc(/C=C(\C#N)c2ccccc2)c(OC)c1	TEAD-YAP inh 32
Cc1cc(C(=O)COC(=O)c2cccc(NS(C)(=O)=O)c2)c(C)n1Cc1ccccc1	TEAD-YAP inh 57
Cc1ccnc(NC(=O)c2ccccc2Cl)c1	TEAD-YAP inh 35
O=C1CC(c2cccc(Br)c2)c2c(ccc3ccccc23)N1 (stereo not given)	TEAD-YAP inh 51
COc1ccc(-c2nc(NCCCN3CCCC3=O)c3ncn(-c4ccsc4)c3n2)cc1	TEAD-YAP inh 58
CCC[C@@H]1NC(=O)[C@@H]2C[C@H](NCc3ccccc3C)CN2C1=O	none

Assay outcomes from PubChem BioAssay.
